For some assays here: Measured potencies and affinities stand elsewhere. Calls of active or inactive are those of the source. Unless noted, the rule behind the calls is not given here.
Experiments:
[1] = antimalarial activity against Dd2 strain (AID 2302;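 active = growth inhibition above 50% at the single 2 µM test dose, taken to imply half-maximal potency below 2 µM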;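 note: 0% = DMSO untreated growth and 100% = chloroquine plus artemisinin killed control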); conditions: P. falciparum Dd2 in RBCs, LDH growth readout, 72 h; at 2 µM; active compounds read high
[2] = human hepatoma cell viability loss – ATP luminescence, cytotoxicity control for P. falciparum antimalarial project, primary screen (AID 2303;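 active = inhibition above 50%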;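 note: 0% = DMSO wells and 100% = digitonin-killed cells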); conditions: HepG2 viability, 24-48 h, at 10 µM, active compounds read high
[3] = molecular target: L-lactate dehydrogenase (Plasmodium falciparum (isolate CDC / Honduras)) (UniProt Q27743); experiment: PfLDH activity inhibition – cell lysate, 3D7 strain, counter-screen for P. falciparum growth inhibition project (AID 2304);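 note: 0% = vehicle and 100% = reference inhibitor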; conditions: P. falciparum 3D7 crude extract, LDH APAD/NBT absorbance; at 2 µM; active compounds read high
[4] = inhibition of 3D7 malaria parasite growth – strain 3D7 (AID 2306);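 note: 0% = DMSO wells and 100% = chloroquine plus artemisinin control wells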; conditions: P. falciparum 3D7 erythrocytic growth, LDH absorbance, 72 h; at 2 µM; active compounds read high
[5] = molecular target: Calcium-dependent protein kinase 1 (Plasmodium falciparum (isolate 3D7)) (UniProt P62344); experiment: PfCDPK1 kinase inhibitors, biochemical, TCAMS library (AID 1159585; cut-off not given, nearly all actives have IC50 up to about 0.98 µM;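 note: inhibitors leave more ATP so luminescence rises with inhibition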); conditions: recombinant PfCDPK1, Kinase-Glo ATP depletion luminescence
[6] = molecular target: Plasmodium falciparum protein kinase 6 (PK6, PF3D7_1337100) (UniProt Q8IDW1); experiment: PfPK6 kinase inhibitors, biochemical, TCAMS library (AID 1159586); conditions: recombinant PfPK6, Kinase-Glo ATP depletion luminescence
[7] = molecular target: Protein kinase 7 (PK7), Plasmodium falciparum 3D7 (PF3D7_0213400) (UniProt Q7YTF7); experiment: inhibition of Plasmodium PK7 catalytic activity – biochemical, TCAMS antimalarial set, Kinase-Glo luminescence (AID 1159587); conditions: recombinant PfPK7, Kinase-Glo ATP depletion luminescence
[8] = molecular target: Calcium-dependent protein kinase 4 (Plasmodium falciparum (isolate 3D7)) (UniProt Q8IBS5); experiment: PfCDPK4 kinase inhibitors, biochemical, TCAMS library (AID 1159588; cut-off not given, nearly all actives have IC50 up to about 0.91 µM); conditions: recombinant PfCDPK4, Kinase-Glo ATP depletion luminescence
Calcium-dependent protein kinase 4 (Plasmodium falciparum (isolate 3D7)), sequence (Q8IBS5 whole entry, looked up): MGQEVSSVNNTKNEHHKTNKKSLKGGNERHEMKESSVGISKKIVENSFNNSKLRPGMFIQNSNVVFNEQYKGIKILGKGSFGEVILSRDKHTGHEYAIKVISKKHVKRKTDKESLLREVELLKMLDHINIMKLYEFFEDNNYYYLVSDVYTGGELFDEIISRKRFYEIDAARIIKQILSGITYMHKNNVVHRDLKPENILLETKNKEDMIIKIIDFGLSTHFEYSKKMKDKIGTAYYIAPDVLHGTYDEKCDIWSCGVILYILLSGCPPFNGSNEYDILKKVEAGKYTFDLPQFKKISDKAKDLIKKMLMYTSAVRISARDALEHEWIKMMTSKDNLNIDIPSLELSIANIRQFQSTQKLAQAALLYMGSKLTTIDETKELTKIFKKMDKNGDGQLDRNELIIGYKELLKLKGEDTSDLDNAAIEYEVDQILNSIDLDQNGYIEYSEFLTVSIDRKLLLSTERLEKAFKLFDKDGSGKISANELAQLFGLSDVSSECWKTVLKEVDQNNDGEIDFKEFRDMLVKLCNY

Plasmodium falciparum protein kinase 6 (PK6, PF3D7_1337100), sequence (Q8IDW1 1-305): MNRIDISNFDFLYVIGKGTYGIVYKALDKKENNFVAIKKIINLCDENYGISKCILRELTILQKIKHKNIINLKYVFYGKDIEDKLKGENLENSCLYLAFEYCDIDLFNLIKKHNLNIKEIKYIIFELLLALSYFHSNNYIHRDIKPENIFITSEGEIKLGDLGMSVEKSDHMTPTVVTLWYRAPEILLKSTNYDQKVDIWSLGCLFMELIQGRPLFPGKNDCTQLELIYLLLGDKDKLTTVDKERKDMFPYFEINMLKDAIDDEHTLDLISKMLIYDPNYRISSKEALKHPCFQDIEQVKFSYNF
Protein kinase 7 (PK7), Plasmodium falciparum 3D7 (PF3D7_0213400), sequence (Q7YTF7 1-343): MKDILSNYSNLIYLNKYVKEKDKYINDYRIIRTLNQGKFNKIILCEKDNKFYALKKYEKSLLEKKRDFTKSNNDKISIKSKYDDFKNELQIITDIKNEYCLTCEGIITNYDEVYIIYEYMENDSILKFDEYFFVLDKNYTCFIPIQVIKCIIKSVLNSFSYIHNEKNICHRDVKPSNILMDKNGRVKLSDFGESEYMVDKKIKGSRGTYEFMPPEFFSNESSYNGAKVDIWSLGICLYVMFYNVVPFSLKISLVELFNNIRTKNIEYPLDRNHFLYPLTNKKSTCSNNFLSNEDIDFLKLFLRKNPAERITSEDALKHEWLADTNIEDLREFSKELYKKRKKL
L-lactate dehydrogenase (Plasmodium falciparum (isolate CDC / Honduras)), sequence (Q27743 whole entry, looked up): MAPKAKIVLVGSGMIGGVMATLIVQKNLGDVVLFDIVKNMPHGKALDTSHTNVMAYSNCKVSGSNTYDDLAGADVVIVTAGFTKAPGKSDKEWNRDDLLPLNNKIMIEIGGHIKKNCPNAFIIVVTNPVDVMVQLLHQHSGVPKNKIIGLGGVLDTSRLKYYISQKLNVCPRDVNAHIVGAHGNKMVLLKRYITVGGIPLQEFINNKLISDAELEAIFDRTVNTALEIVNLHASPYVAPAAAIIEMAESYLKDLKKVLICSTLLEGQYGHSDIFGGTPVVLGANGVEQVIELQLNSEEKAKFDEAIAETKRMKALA
Calcium-dependent protein kinase 1 (Plasmodium falciparum (isolate 3D7)), sequence (P62344 whole entry, looked up): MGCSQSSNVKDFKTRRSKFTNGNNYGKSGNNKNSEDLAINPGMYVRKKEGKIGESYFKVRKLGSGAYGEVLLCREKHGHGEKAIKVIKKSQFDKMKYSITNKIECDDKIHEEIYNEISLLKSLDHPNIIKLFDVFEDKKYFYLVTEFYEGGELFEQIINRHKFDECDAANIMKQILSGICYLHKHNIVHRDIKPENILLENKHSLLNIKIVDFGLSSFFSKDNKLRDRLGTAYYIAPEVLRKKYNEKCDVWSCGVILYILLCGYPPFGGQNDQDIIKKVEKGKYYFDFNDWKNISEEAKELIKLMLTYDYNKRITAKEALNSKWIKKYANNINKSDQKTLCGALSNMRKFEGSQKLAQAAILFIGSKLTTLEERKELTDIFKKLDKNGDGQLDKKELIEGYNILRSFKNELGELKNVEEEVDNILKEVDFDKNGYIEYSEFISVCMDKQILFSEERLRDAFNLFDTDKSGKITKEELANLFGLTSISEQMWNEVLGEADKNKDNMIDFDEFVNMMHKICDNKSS

Row | Structure (SMILES) | growth inhibition [1] | inhibition [2] | inhibition [3] | growth inhibition [4] | outcome [5] | outcome [6] | outcome [7] | outcome [8]
1 | CCCCCCNC(=O)C1Cc2c([nH]c3ccc(C)cc23)C2(CCN(CCc3ccccc3)CC2)N1 (stereo unspecified) | 24% (inactive) | 31% (inactive) | 4% (inactive) | 85% (active) | inactive | inactive | inactive | inactive
2 | COc1cc2nc(-c3ccc(Br)cc3)cc(N)c2cc1OC | 69% (active) | 90% (active) | -3% (inactive) | 98% (active) | inactive | inactive | inactive | inactive
3 | CC[C@H](NC(=O)c1c(CCCN2CCN(c3ccccc3)CC2)c(-c2ccccc2)nc2cc(O)ccc12)c1ccccc1 | 97% (active) | 12% (inactive) | 6% (inactive) | 96% (active) | inactive | inactive | inactive | inactive
4 | Cc1nc(N)nc(N)c1-c1ccc(Br)c([N+](=O)[O-])c1 | 2% (inactive) | 64% (active) | 2% (inactive) | 95% (active) | inactive | inactive | inactive | inactive
5 | O=C(Nc1ccc(-c2nc3ccccc3[nH]2)cc1)c1ccc(Cl)s1 | 34% (inactive) | 16% (inactive) | 4% (inactive) | 99% (active) | inactive | inactive | inactive | inactive
6 | COc1ccc(C(=O)COc2cccc(/C=C/C(=O)O)c2)cc1OC | 28% (inactive) | 44% (inactive) | 3% (inactive) | 84% (active) | inactive | inactive | inactive | inactive
7 | CN1CCC(NCc2cccc(-c3ccc(S(=O)(=O)NCCN4CCCC4)s3)c2)CC1 | 1% (inactive) | 10% (inactive) | -5% (inactive) | 91% (active) | inactive | inactive | inactive | inactive
8 | Cc1cc(-c2ccc3c(c2)CCN(CCC2CCC(NC(=O)/C=C/c4ccccc4F)CC2)CC3)on1 (stereo unspecified) | 13% (inactive) | 26% (inactive) | -4% (inactive) | 94% (active) | inactive | inactive | inactive | inactive
9 | COc1cc(NCCCCCNc2cc(Cl)nc3ccccc23)nc2ccccc12 | 54% (active) | 17% (inactive) | -3% (inactive) | 103% (active) | inactive | inactive | inactive | inactive
10 | COc1cccc(C(=O)NCc2n[nH]c(=S)n2-c2ccc(Cl)c(Cl)c2)c1 | 100% (active) | -1% (inactive) | 5% (inactive) | 102% (active) | inactive | inactive | inactive | inactive
11 | CCOC(=O)c1ccc(Nc2cc(Nc3ccc(C(=O)OCC)cc3)nc(C)n2)cc1 | 33% (inactive) | 4% (inactive) | 4% (inactive) | 99% (active) | inactive | inactive | inactive | inactive
12 | CCN1CCN(C(=O)NC(C(=O)N(C)Cc2ccc(-c3ccc(C(F)(F)F)cc3)cc2)c2cccs2)C(=O)C1=O (stereo unspecified) | 95% (active) | -5% (inactive) | -1% (inactive) | 99% (active) | inactive | inactive | inactive | inactive
13 | CCC(C)NC(=O)Nc1cccc(-c2cccc(-c3nc4c(C)cccc4[nH]3)c2)c1 (stereo unspecified) | 27% (inactive) | 3% (inactive) | 5% (inactive) | 101% (active) | inactive | inactive | inactive | inactive
14 | Cc1cccc2[nH]c(-c3ccc(-c4ccc(NC(=O)CN5CCN(C)CC5)cc4)cc3)nc12 | 83% (active) | 29% (inactive) | 1% (inactive) | 100% (active) | inactive | inactive | inactive | inactive
15 | CCNc1cc(C(=O)N[C@@H](Cc2ccccc2)[C@H](O)CNCc2cc(C#N)ccc2OC)cc(N2CCCC2=O)c1 | 51% (active) | -1% (inactive) | -3% (inactive) | 85% (active) | inactive | inactive | inactive | inactive
16 | c1cc(CN2CCN(CCN3CCOCC3)CC2)cc(-c2ccc(-c3nc4ccccc4[nH]3)cc2)c1 | 100% (active) | 23% (inactive) | -8% (inactive) | 100% (active) | inactive | inactive | inactive | inactive
17 | CCNc1cc(C)nc(Nc2ccc(NC(=O)c3ccc(OC)c(OC)c3)cc2)n1 | 65% (active) | 19% (inactive) | 0% (inactive) | 101% (active) | inactive | inactive | inactive | inactive
18 | COc1cccc2c(Nc3ccccc3C)nc(Nc3ccccc3C)nc12 | 36% (inactive) | 9% (inactive) | 4% (inactive) | 95% (active) | inactive | inactive | inactive | inactive
19 | CCCc1cc(=O)[nH]c(-n2nc(C)cc2NC(=O)C(CC)c2ccccc2)n1 (stereo unspecified) | 63% (active) | 41% (inactive) | -2% (inactive) | 94% (active) | inactive | inactive | inactive | inactive

Row | Structure (SMILES) | growth inhibition [1] | inhibition [2] | inhibition [3] | growth inhibition [4] | outcome [5] | outcome [6] | outcome [7] | outcome [8]
20 | CCCN(Cc1ccc(OCC)cc1)Cc1cc(=O)c2cc(Cl)ccc2[nH]1 | 82% (active) | 47% (inactive) | 1% (inactive) | 82% (active) | inactive | inactive | inactive | inactive
21 | NC(=O)c1ccc(C(=O)Nc2cccc(-c3ccc(-c4nc5ccc(C(F)(F)F)cc5[nH]4)cc3)c2)cc1 | 31% (inactive) | 35% (inactive) | -1% (inactive) | 100% (active) | inactive | inactive | inactive | inactive
22 | CC1CN(Cc2ccccc2)CCN1c1ccc(NC(=O)c2ccc(F)cc2)cc1 (stereo unspecified) | 89% (active) | -6% (inactive) | -5% (inactive) | 87% (active) | inactive | inactive | inactive | inactive
23 | CS(=O)(=O)c1ccccc1CNC(=O)c1ccc(-c2cccc(-c3nc4ccc(C(F)(F)F)cc4[nH]3)c2)cc1 | 4% (inactive) | 36% (inactive) | 4% (inactive) | 91% (active) | inactive | inactive | inactive | inactive
24 | Cc1ccc(N2C(N)=NC(N)=NC2(C)C)cc1Cl | 77% (active) | 66% (active) | -4% (inactive) | 90% (active) | inactive | inactive | inactive | inactive
25 | CCCc1cc(C(=O)N[C@@H](Cc2ccccc2)[C@H](O)CNC2CCOCC2)c(F)c(N2CCCCS2(=O)=O)c1 | 97% (active) | -6% (inactive) | -3% (inactive) | 97% (active) | inactive | inactive | inactive | inactive
26 | COc1c(OC)c(OC)c2ccccc2c1CCNCCCCNCCc1c(OC)c(OC)c(OC)c2ccccc12 | 72% (active) | 100% (active) | -3% (inactive) | 99% (active) | inactive | inactive | inactive | inactive
27 | CN=C(Nc1c(Cl)cccc1Cl)N(C)C | 1% (inactive) | -12% (inactive) | -1% (inactive) | 98% (active) | inactive | inactive | inactive | inactive
28 | O=C(Nc1cccc(CN2CCCN(Cc3ccc(O)cc3)CC2)c1)c1cccc(F)c1 | 4% (inactive) | 22% (inactive) | -2% (inactive) | 92% (active) | inactive | inactive | inactive | inactive
29 | CC(C)[C@H](NC(=O)c1ccc(O)c(-c2cccc(C(F)(F)F)c2)c1)C(=O)NCCN1CCCCC1 | 29% (inactive) | 3% (inactive) | 2% (inactive) | 99% (active) | inactive | inactive | inactive | inactive
30 | CCCCCCN1CCCN(Cc2ccc(C(=O)Nc3ccc(F)c(F)c3)cc2)CC1 | 48% (inactive) | 50% (active) | -8% (inactive) | 84% (active) | inactive | inactive | inactive | inactive
31 | CC(=O)C1=NN(c2ccc(C)cc2)C(c2cccs2)N1c1ccccc1 (stereo unspecified) | 64% (active) | -4% (inactive) | -4% (inactive) | 89% (active) | inactive | inactive | inactive | inactive
32 | Cc1ccc2nc(N(CCCn3ccnc3)C(=O)C=Cc3cccs3)sc2c1 | 57% (active) | 22% (inactive) | 0% (inactive) | 100% (active) | inactive | inactive | inactive | inactive
33 | Cc1cccc(OCCCCON2C(N)=NC(N)=NC2(C)C)c1C | 95% (active) | 65% (active) | -3% (inactive) | 97% (active) | inactive | inactive | inactive | inactive
34 | Cc1[nH]c(C)c(-c2ccc(OCc3ccc(OC(F)(F)F)cc3)nc2)c(=O)c1Br | 97% (active) | 10% (inactive) | 7% (inactive) | 98% (active) | inactive | inactive | inactive | inactive
35 | O=C(NCCN1CCOCC1)c1csc(C2CCCN(C(=O)c3ccc(O)c(-c4cc(Cl)cc(Cl)c4)c3)C2)n1 (stereo unspecified) | 50% (active) | 12% (inactive) | 6% (inactive) | 97% (active) | inactive | inactive | inactive | inactive
36 | CCc1c(CCNCCCC(C)CCNCCc2ccc(OC)c(OC)c2CC)ccc(OC)c1OC (stereo unspecified) | 27% (inactive) | 99% (active) | 1% (inactive) | 100% (active) | inactive | inactive | inactive | inactive
37 | CCCC(C(=O)OCCN(CC)CC)(c1ccc(Cl)cc1)c1ccc(Cl)cc1 | 87% (active) | 7% (inactive) | 2% (inactive) | 91% (active) | inactive | inactive | inactive | inactive
